# Hit rate of the full screen: of about 410,000 compounds, about 2,000 (0.49%) were called active. Another 8% or so got no clear call; they are omitted. The sample holds actives, similar compounds and a random draw of the others, so the mix is not that of the screen. Calls come from the whole dose curve; tested in HEK293 reporter line.
# Assay: qHTS Assay for Foot and Mouth Disease Virus Antivirals: Primary Screen against the MLPCN compound library; note: nearly all actives have a fitted effect of over 55% in size
# Settings: FMDV antiviral cell-based qHTS; series mostly up to 57.9 µM; activity, negative = inhibition: at the top concentration
# Potency is the fitted concentration of half-maximal effect.
SMILES,"activity, negative = inhibition",Potency
Cc1cccc(C)c1NC(=O)c1cc(-c2ccccn2)nc2ccccc12,-31.1% (inactive),
CCC(=O)N1CCc2cc(S(=O)(=O)CCC(=O)N3CCN(c4ccc(C(C)=O)cc4)CC3)ccc21,-30.2% (inactive),
CCN(CC)c1ccc2cc(C(=O)NNC(=O)c3ccc(S(=O)(=O)N4CCCCC4)cc3)c(=O)oc2c1,-31% (inactive),
O=C(Nc1ccc(Cl)c(C(F)(F)F)c1)c1cc2nc(-c3ccc4c(c3)OCO4)cc(C(F)(F)F)n2n1,-21.9% (inactive),
Cn1c(-c2ccccc2)cc2onc(-c3ccccc3)c2c1=O,,8.91 µM (active)
COc1ccc(-c2c3c(=O)n(C)c(=O)n(C)c3c3c(-c4ccccc4)nc4ccccc4n23)cc1,-18% (inactive),
C=CCn1c(=O)c(C(=O)Nc2ncccc2C)c(O)c2ccccc21,-9.9% (inactive),
COc1ccc(NC(=O)CNC(=O)Cn2c(C)cc3ccccc3c2=O)cc1OC,-31.4% (inactive),
Cc1ccc2[nH]c(C(=O)N3CCCCC3)cc2c1,100% (inactive),
CC(=O)N1CCc2cc(S(=O)(=O)CCC(=O)N3CCN(c4cc(C)ccc4C)CC3)ccc21,-32.1% (inactive),
Cc1oc(-c2nc3ccccc3n2C)cc1C(=O)c1ccccc1,,17.8 µM (active)
COc1ccc(C(C)=O)cc1COC(=O)CNC(=O)c1ccccc1F,-36.6% (inactive),
CCSc1ncc(Cl)c(C(=O)N(Cc2ccccc2Cl)C2CCS(=O)(=O)C2)n1 (stereo not drawn),-33.9% (inactive),
CCOc1ccc(-c2nnc(NC(=O)COc3ccccc3F)o2)cc1,119% (inactive),
Cc1cc(S(=O)(=O)N2CCN(c3ccccc3F)CC2)ccc1-n1cnnn1,-37.1% (inactive),
O=C1CN=C(c2ccc(Br)cc2)c2c(sc3c2CCCC3)N1CCN1CCCCC1,-32% (inactive),
C(=N\Nc1ccc2ccccc2n1)/c1ccc2c(c1)OCCO2,-52.8% (inactive),
Cc1ccc(Cl)cc1NC(=O)c1cc2ccccc2cc1O,-20.1% (inactive),
CCCOc1ccccc1C(=O)N(Cc1cccc(Br)c1)C1CCS(=O)(=O)C1 (stereo not drawn),-49.6% (inactive),
CC1CC(C)CN(S(=O)(=O)c2ccc(C(=O)Nc3sccc3C(N)=O)cc2)C1 (stereo not drawn),,8.91 µM (active)
COc1ccc(-c2noc(CN(C(=O)c3cccs3)C(C)C)n2)cc1,-31% (inactive),

SMILES,"activity, negative = inhibition",Potency
Cc1ccc(C(=O)Nc2ccc3c(c2)OCCO3)c(Cl)c1,,11.2 µM (active)
O=C(Nc1nc2ccccc2[nH]1)c1ccc(Cl)cc1,,12.6 µM (active)
CC1Cc2nc(SCC(=O)N3CCN(c4ccccc4)CC3)n(C)c(=O)c2S1 (stereo not drawn),-31.1% (inactive),
Brc1ccccc1CN1CCN(Cc2c[nH]c3ccccc23)CC1,-41.3% (inactive),
CN(CC(=O)Nc1ccc(Cl)cc1)CC(=O)Nc1sc2c(c1C(N)=O)CCC2,-41.6% (inactive),
CCCCCc1nn2cc(-c3ccccc3)nc2s1,,12.6 µM (active)
CC(C)NC(=S)NN(c1ccccc1)c1ccccc1,-35.6% (inactive),
Cc1ccc(S(=O)(=O)N2CCN(C(=O)CCCN3C(=O)NC4(CCCC4)C3=O)CC2)cc1C,-33.6% (inactive),
CN1C(=O)N(CC(=O)Nc2cccc(S(=O)(=O)N(C)c3ccccc3)c2)C(=O)C12CCCCC2,-33.6% (inactive),
Cc1ccc(C)c(N2CCN(C(=O)c3ccc(N4CCCC4=O)cc3)CC2)c1,,inactive
Cc1cc2nc(-c3nnnn3Cc3ccccc3)c(=O)[nH]c2cc1C,-30.4% (inactive),
COc1cc(/C=C2/CCc3ccccc3C2=O)cc(OC)c1OC,-30.1% (inactive),
Cc1nn(-c2ccccc2)nc1C(=O)NN,-32% (inactive),
CC(C)(C)C(=O)Nc1ccc(-c2nc3ccccc3s2)cc1,-67.5% (inactive),
Cc1onc(-c2ccccc2)c1C(=O)n1nnc2ccccc21,-36.4% (inactive),
COc1cc(SC)ccc1C(=O)NCCOc1c(C)cc(C)cc1C,-35.5% (inactive),
Cc1ccc(-n2ncc3c(NC4CCCCC4)ncnc32)cc1,,20 µM (active)
CCN(CCCNC(=O)CC(C(=O)N1CCc2ccccc21)n1ccnc1)c1cccc(C)c1 (stereo not drawn),-34.7% (inactive),
CCOC(=O)C1CCCN(S(=O)(=O)c2cc3c(cc2Cl)NC(=O)CO3)C1 (stereo not drawn),-31% (inactive),
Cc1ccc(C(=O)O/N=C(\N)Cc2ccc([N+](=O)[O-])cc2)c(Cl)c1,-38.9% (inactive),
Cn1c(=O)[nH]c(=O)c2c1nc(N1CCCCC1)n2CC(O)COc1ccc([N+](=O)[O-])cc1 (stereo not drawn),,10 µM (active)

SMILES,"activity, negative = inhibition",Potency
CN1CCN(C(=O)c2cc3nc(-c4ccccc4)cc(C(F)(F)F)n3n2)CC1,-43.7% (inactive),
Cc1cc(NC(=O)c2ccc3c(c2)OCO3)ccc1NC(=O)c1ccccc1,-94.1% (inactive),
CC1(C)Cc2ccccc2-c2nnc(SCC(=O)N3CCN(c4ccccc4)CC3)n21,,7.94 µM (active)
Cc1ccccc1-c1cnc2c(c1)C(=O)N([C@@H](C)CO)C[C@@H](C)[C@H](CN(C)Cc1ccccc1F)O2,-11.7% (inactive),
COc1cccc(/C=N/NC(=O)CSc2nnc(C)n2-c2ccccc2)c1OC,-35.1% (inactive),
Cc1ccc(S(=O)(=O)N(C)CCCC(=O)N2CCN(c3ccccn3)CC2)cc1,,22.4 µM (active)
CCc1nnc(NC(=O)c2nc(S(=O)(=O)Cc3ccccc3)ncc2Cl)s1,,20 µM (active)
C=CC[C@@H](Cc1ccc(F)cc1)C(=O)OC[C@H]1CCCN1C(=O)[C@@H](CC=C)CC(=O)N(CCO)Cc1ccccc1,-34.2% (inactive),
CCCCCn1c(NC(=O)c2ccco2)c(C(=O)OCC)c2nc3ccccc3nc21,-41.5% (inactive),
Cc1ccc2nc(-c3ccc(NC(=O)CCN4C(=O)c5ccccc5C4=O)cc3)sc2c1,,7.08 µM (active)
O=C(Nc1ccc2nc(SCCOc3ccccc3)sc2c1)c1ccc2c(c1)OCO2,-33.5% (inactive),
COc1ccc(NC(=O)c2cc3ccccc3o/c2=N\NS(=O)(=O)c2ccc(C)cc2)cc1,64% (inactive),
O=C(c1cc2ccc3cccnc3c2[nH]1)N1CCN(c2cccc(Cl)c2)CC1,-32.5% (inactive),
COc1cccc2cc(C(=O)NCc3ccc(Cl)cc3)c(=N)oc12,-64.3% (inactive),
COCc1ccc(C(=O)Nc2cccc(S(=O)(=O)N(C)c3ccccc3)c2)cc1,,15.8 µM (active)
Cc1ccc(-c2nnc(-c3ccccc3)c(N3CCOCC3)n2)cc1,-32.6% (inactive),
CCC(C)n1c(S(=O)(=O)O)nc2ccccc21 (stereo not drawn),-41.2% (inactive),
c1ccc(-c2cn3c(n2)-c2ccccc2C3)cc1,,7.94 µM (active)
C=CC[C@@H](CC(=O)OC(C)(C)C)C(=O)OC[C@@H]1CCCN1C(=O)[C@@H](CC=C)CC(=O)N[C@@H](CO)Cc1ccccc1,-31% (inactive),
Nc1cc(-c2ccc(Br)cc2)nn1S(=O)(=O)c1ccccc1,-33% (inactive),
O=C(Oc1cccc(/C=N/Nc2nc(N3CCOCC3)nc(N3CCOCC3)n2)c1)c1ccco1,-35.2% (inactive),

# Source: PubChem BioAssay AID1347131 (National Center for Advancing Translational Sciences (NCATS), 2019)
